In PubChem BioAssay AID651593 (National Center for Advancing Translational Sciences (NCATS), 2012):
Hit rate of the full screen: of about 1,100 compounds, about 860 (78%) were called active. Roughly 19% stayed inconclusive and do not appear here. The call rests on the fitted dose curve; in most records, active means well fitted activation curve with a large enough effect; inconclusive means small, poorly fitted or top-dose-only effect; inactive means flat fitted curve, though single readings scatter. So high a share suggests a set chosen from earlier hits. Some of the results follow.

Assay: qHTS of Nrf2 Activators: Hit Validation in Primary Assay; further: nearly all actives have a fitted effect of over 70% in size; on activation: 0% is about no effect
Conditions: Nrf2/ARE reporter cell assay; Potency: activation; series mostly up to 46.1 µM; activation: at the top concentration
In short: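 Luminescence from Steady-Glo lysis reagent, read after 30 min, reported ARE-luciferase activity in AREc32_fluc stable cells. Compounds were tested at several concentrations, incubated 24 h at 37 °C with 5% CO2 following overnight seeding.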
Potency means the concentration at half of the fitted maximal effect.

SMILES	Potency	activation
O=C(Nc1cccc2ncccc12)c1ccc(Cl)cc1	2.59 µM (active)	
O=[N+]([O-])c1cccc2ccc(/C=C/c3ccc(F)cc3)nc12	1.84 µM (active)	
O=C(/C=C/c1ccc2c(c1)OCO2)c1ccc(O)cc1O	14.6 µM (active)	
O=C(Nc1ccc(Br)c(Cl)c1)c1ccco1	2.06 µM (active)	
C=CCn1c(=NC(=O)c2cc(Cl)sc2Cl)sc2cc(S(N)(=O)=O)ccc21	2.31 µM (active)	
CCCc1cc(C(N)=O)c(NC(=O)c2ccco2)s1	4.61 µM (active)	
O=C(/C=C/c1ccc(-c2ccccc2[N+](=O)[O-])o1)c1ccccc1	3.66 µM (active)	
COc1ccc(OC)c(/C=C(\C#N)c2nc(-c3ccc(F)cc3)cs2)c1	2.59 µM (active)	
CC(C)C(=O)Nc1nnc(-c2ccco2)s1	5.8 µM (active)	
CC1(C)C(=O)OC(/C=C/c2cccc([N+](=O)[O-])c2)C(C)(C)C1=O (stereo not given)	1.03 µM (active)	
CC(C)=NNc1cnnc2ccc([N+](=O)[O-])cc12	18.4 µM (active)	
Cc1c(C(=O)NCc2ccco2)oc2c(Cl)cccc12	1.46 µM (active)	
COc1ccc(S(=O)(=O)NCCc2csc3nc(-c4ccc(Cl)cc4)nn23)cc1C	5.17 µM (active)	
O=C(Nc1ncc2c(n1)-c1ccccc1CC2)c1cccs1	2.31 µM (active)	
O=[N+]([O-])c1ccccc1/C=C/C=N/n1c(-c2ccco2)n[nH]c1=S	11.6 µM (active)	
O=C(NC(=S)Nc1ccc(Br)cn1)c1cccs1	2.91 µM (active)	
Brc1ccc2nc(-c3ccco3)c(Cc3ccsc3)n2c1	20.6 µM (active)	
O=C(Nc1cccc2nsnc12)c1cccs1	2.91 µM (active)	
Clc1cccc(Cl)c1/C=N\Nc1nccs1	9.2 µM (active)	
CNS(=O)(=O)c1ccc2nc(NC(=O)/C=C/c3ccco3)sc2c1	1.84 µM (active)	
CC(C)CCn1c(O)c(N=Nc2ccccn2)c2ccccc21	2.91 µM (active)	
CNC(=O)c1ccsc1NC(=O)c1ccc(Cl)s1	7.31 µM (active)	
O=C(Nc1ccccc1)c1nc[nH]c1C(=O)Nc1ccccc1F		17.5% (inactive)
COc1cc2c(cc1NC(=O)c1ccccc1F)CCCC2	6.51 µM (active)	

SMILES	Potency	activation
NC(=O)c1nc(Nc2ccccc2)sc1NC(=O)c1c(F)cccc1F	2.59 µM (active)	
Cc1cccc(-c2nnc(-c3cccc4ccccc34)o2)c1	5.17 µM (active)	
COC(=O)c1ccc2nc(-c3ccco3)c(Cc3ccccc3)n2c1	18.4 µM (active)	
COc1ccc(OC)c2sc(NC(=O)CCS(=O)(=O)c3ccccc3)nc12	3.26 µM (active)	
S=c1[nH]nc(COc2ccccc2)n1/N=C/C(Cl)=C/c1ccccc1	4.61 µM (active)	
S=c1[nH]nc(-c2ccco2)n1/N=C/c1ccc(Br)s1	2.31 µM (active)	
COc1cc(/C=N/Nc2nc3ccccc3s2)ccc1OC(=O)c1ccccc1F	4.61 µM (active)	
Cn1c(=O)n(CCc2ccccc2)c(=O)c2c1nc1n2CCN1Cc1ccco1	2.31 µM (active)	
O=[N+]([O-])c1cc(Cl)cc2c1nc(NCCO)c1ccccc12	10.3 µM (active)	
COc1nc2ccc(C)cc2cc1-c1noc(-c2ccccc2)n1	2.59 µM (active)	
O=C(/C=C/Nc1ccc(F)cc1)c1cccs1	6.51 µM (active)	
Cc1sc2ncnc(NCc3ccco3)c2c1C	3.66 µM (active)	
CC(=O)NCCNc1nc2cc(-c3cscc3C)sc2c(=O)n1C	1.3 µM (active)	
Cc1ccc(S(=O)(=O)CCSC(=N)N)cc1	18.4 µM (active)	
O=c1cc(-c2cccc(Br)c2)oc2cccc(O)c12	5.8 µM (active)	
O=[N+]([O-])c1cc(-c2nc(-c3ccccc3)no2)ccc1NCc1cccnc1	2.31 µM (active)	
O=C1CC(C(=O)Nc2ccc(Cl)c(Cl)c2)S/C(=N\N=C\c2ccco2)N1 (stereo not given)	0.731 µM (active)	
Cc1ccccc1NC(=O)/C(C#N)=C\c1ccsc1	3.66 µM (active)	
COC(=O)c1c(NC(=O)/C=C/c2ccco2)sc2c1CCC2	0.461 µM (active)	
COc1ccc2oc3cc(Cl)ccc3c(=O)c2c1	9.2 µM (active)	
Cc1csc(NC(=O)/C=C/c2ccco2)n1	4.11 µM (active)	
CNC(=O)C1CCN(S(=O)(=O)c2c(C)noc2/C=C/c2ccccc2F)CC1	9.2 µM (active)	
Oc1ccc(Cl)cc1-c1cc(-c2ccco2)[nH]n1	3.66 µM (active)	
NC(=O)c1nc(Nc2ccccc2)sc1NC(=O)c1ccccc1Br	2.31 µM (active)	

SMILES	Potency	activation
Cc1ccc(-c2nc(NCc3ccco3)c3ccccc3n2)cc1	6.51 µM (active)	
O=C(c1ccc(S(=O)(=O)Cc2ccccc2Cl)c([N+](=O)[O-])c1)N1CCOCC1	18.4 µM (active)	
O=C(COC(=O)c1cc2ccccc2cc1O)Nc1ccccc1F	20.6 µM (active)	
O=C(/C=C/c1ccccc1)Nc1nc(-c2cccs2)ns1	2.59 µM (active)	
Nc1ccc(S(=O)(=O)Nc2nccc(/C=C/c3cccc(Br)c3)n2)cc1	3.26 µM (active)	
O=C1C(=Cc2ccco2)CCCC1=Cc1ccco1	3.26 µM (active)	
CC(C)c1ccc(NC(=O)c2sccc2-n2cccc2)cc1	2.59 µM (active)	
O=C(COc1cccnc1[N+](=O)[O-])Nc1cccc2ccccc12	16.4 µM (active)	
COc1ccccc1C(=O)COC(=O)c1cccs1	6.51 µM (active)	
CNc1ccccc(C(=O)/C=C/c2ccccc2OC)c1=O	20.6 µM (active)	
CC(=O)Nc1cc2oc3ccccc3c2cc1[N+](=O)[O-]	2.59 µM (active)	
Cc1csc2nc(NC(=O)c3ccccc3)sc(=O)c12	8.2 µM (active)	
O=C(NC1CCCCC1)N(c1ccccc1)c1nnc(-c2cccc([N+](=O)[O-])c2)s1	7.31 µM (active)	
CN1CCN(c2sc(S(C)(=O)=O)nc2S(=O)(=O)c2ccc(Cl)cc2)CC1	8.2 µM (active)	
c1ccc(-c2ccc3c(c2)NC(C2Nc4cc(-c5ccccc5)ccc4O2)O3)cc1 (stereo not given)		3.34% (inactive)
CSc1ccc(C2NN=C(c3ccccc3)S2)cc1 (stereo not given)	2.31 µM (active)	
c1ccc(-c2noc(-c3cccnc3)n2)cc1	2.59 µM (active)	
c1cncc(-c2nc(NCc3ccco3)c3ccccc3n2)c1	5.17 µM (active)	
CC(C)(C)C(=O)/C=c1\[nH]c(=O)/c(=C\c2ccccc2F)s1	2.31 µM (active)	
CCn1c(=O)c([N+](=O)[O-])c(NCc2ccco2)c2ccccc21	5.8 µM (active)	
O=C(NN/C(=N/S(=O)(=O)c1ccc(Cl)cc1)c1ccccc1)c1cccc(Cl)c1	9.2 µM (active)	
O=C(NC(=S)Nc1ccccc1O)c1ccccc1Cl	2.31 µM (active)	
